Data published in PubChem BioAssay (NCI).
Compounds without any hit were thinned out: in the full panel of roughly 79,000, 15% have a hit. Activity calls are given as the source filed them. No stated cut-off is given here; in the data, active means growth inhibition above about 70%; inactive means the rest.

test: NCI Yeast Anticancer Drug Screen. Data for the mec2-1 strain (AID 157); conditions: S. cerevisiae mec2-1 strain, at 50.0 µM, stronger effect = higher value
How it was run: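 Growth inhibition is read against vehicle-treated controls after compound exposure of the mec2-1 yeast strain, which is defective in DNA damage repair or cell cycle control.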

Structure (SMILES) | growth inhibition
NCC(O)C(F)(F)F (configuration not stated) | -7.9% (inactive)
CCC(O)(c1ccc(O)cc1)C(O)(CC)c1ccc(O)cc1 (configuration not stated) | -12.8% (inactive)
COc1ccc(S(=O)(=O)N(CC(=O)O)c2ccccc2)cc1 | -6% (inactive)
O=C(O)C(Cc1ccccc1)C(=O)O.[NH2-].[NH2-].[Pt+2] | -0.95% (inactive)
CC1C2(C)OCC(C#N)(C(=N)O2)C1(C#N)C#N (configuration not stated) | 12.2% (inactive)
CCOP(=O)(OCC)C([O][Sb]([O]CC(C)Cl)[O]CC(C)Cl)c1ccc(OC)cc1 (configuration not stated) | -4.85% (inactive)
COC(=O)c1c(C)cc(OC)c(C/C=C(\C)CCCc2coc(C=C(C)C)c2)c1OC | 6.55% (inactive)
BrC1(Br)C2COCOCC21 (configuration not stated) | -1.4% (inactive)
CC1=C(C(=O)Nc2ccccc2C)C(c2ccco2)C(C(=O)Nc2ccccc2C)=C(C)N1C | -6.6% (inactive)
C(=NC12CC3CC(CC(C3)C1)C2)C1CCCCC1 | -24.8% (inactive)
N#CC12CCC(O)C(CC1)C2=O (configuration not stated) | 0.85% (inactive)
CC12CCC(C/C1=N\N=C(N)N)C2(C)C (configuration not stated) | -4% (inactive)
CSc1ccc(/C=C/c2ccnc3ccccc23)cc1 | 14.8% (inactive)
O=c1cc(-c2ccccc2)oc2c(-c3cc(Cl)cc4c(=O)cc(-c5ccccc5)oc34)cc(Cl)cc12 | 23.4% (inactive)
O=C(O)C(O)(C1CCCCC1)C1CCC2CCC3CCCC1C32 (configuration not stated) | 9.4% (inactive)
C=C(Br)CN(C(C)=O)C1CCCCC1 | -10.7% (inactive)
CCOc1nc(N)nc(C)c1N=Nc1ccc(C)cc1 | -8.45% (inactive)
